Test results taken from the supplement of paper PMC6555819.

Test system: VDR:RXRa (NR concentration 270 nM, RXRa partner concentration 90 nM)
Test: PBM binding z-score (relative to random genomic background probes); higher = stronger binding; sequences stand for … in GC…GCGATTGACAGCGTAGAATGAAGG
Experimental: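 Protein-binding microarray (Agilent 4x180K custom design, double-stranded 60-nt probes: 5' GC cap, 34-nt variable region, 24-nt constant primer region; full probe sequence given). Purified or IVT nuclear receptor:RXRα heterodimers (3:1 NR:RXRα, mostly 270:90 nM) or homodimers were incubated for 1 h in PBS with 2% milk and no ligand, then detected with Alexa488 antibodies. Fluorescence from o1-orientation probes (~5 replicates averaged) was converted to z-scores against 500 random hg19 background probes. Variable regions are seed direct-repeat (DR0–DR5) sites, all their single-nucleotide variants and half-site ablations.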

| Sequence | PBM binding z-score |
| --- | --- |
| TCTTGTACATCAATAGAGGTTAAGAAAGTGCGCT | 2.07 |
| TCTTATAGGTAAATGCTAGGTGAAAGTCCGATCT | 0.709 |
| CGTACTGGGCCAAGGTCATTGATCAGTCAAAGCA | 3.3 |
| GCTCGGAGGACAAGGTCAGACCTTTGTCCGTAGA | 1.97 |
| TCTAGCAGGCAAGAGGGTCACTCAAGAGGTACGG | 2.01 |
| TCATATAGGTAAAAGCTGAAAGTCGGTGTGGTAA | 0.748 |
| CGGCCAAGGTCAGAGAGGTCAGTGAATGCCGAGT | 7.41 |
| TAGCCTAGGTCATGGGGCCAGTATAGTACGCATC | 2.69 |
| TCTATTATTTGAAGGGCAACCGACGAGTCCGTTT | 1.55 |
| AGAACGAGGGCAATGTGTTGATAGCACGGGTGGC | 0.824 |
| TCTGCTAGGTCAGATGGTCAGCTAACGAGCTGCC | 0.133 |
| ACTTACGGGTCAACGAGGTTATATCACGCGTATA | 7.44 |
| TATACAGGGTCAAATGCCAGAGTACGAATGTCGA | 4.82 |
| ACCTCTAGGTAACAAGTTCAGTGAAAGAGAGGAC | 1.59 |
| ATACCAAGGTGATCGTCAGGTCGTTGATACTAAC | 1.36 |
| TGAATGAGTTTAAAGATCAGGGAACGTGGCGTCG | 1.09 |
| TGAATGAGGTTAAAGATCAGGCAACGTGGCGTCG | 1.88 |
| CGTCCAAGGTCATAGGAGGTCTGTGAAGACAGAT | 4.72 |
| ATCTCTAGGTAAAGTTCAGTGGAAGATCGATAGA | 1.44 |
| CGTCAAAGTTCAACTAAGGTAAAGTAAAGCACGC | 4.64 |

| Sequence | PBM binding z-score |
| --- | --- |
| CGTCCAAAGTCAATGCTAGGTCAGTGAAAGCATT | 0.457 |
| AGAATGAGGTTATACGTAGATCCGGGAAGAAAGT | 1.15 |
| TCAGACAGGCGAAGGTAACTCAGGTACGCAGTCG | 0.498 |
| CCGACTGGGGCAAGGTTACCATTACGCACAGCCA | 0.00135 |
| GCATATAGCTAATACAAGGTGAAAGTCCGATTGT | 0.231 |
| CCGAATGGGGCAGAAAGGTTACCATACCATCCGG | 1.33 |
| CCTCGGAGGACAACAGGAGTTCAGAGCTGCCAGA | 1.14 |
| CCTACTGGGCCAATCAGAGGTCATTGATCATATG | 4.12 |
| ATCTCTAGGTAAGACTCAGTTCAGTGAAGAACGC | 0.833 |
| ACAGACAGGTGATGAAGGAAACTCAGGCTATCAT | -0.266 |
| ACTAGCAGGCCAAGGGTCACTGAAGATTAGTCCG | 2.81 |
| AGAACGAGGGCACACTGAGTTGATAGCAGAGTAG | 2.15 |
| CCTTACGGGTCACTGACAGGTTAAAGCATTTGGA | 3.75 |
| GCATATAGGTAATACAAGGTGGAAGTCCGATTGT | -0.118 |
| CGTCCAAGGTCATAGGAGGTCAGTGGAGACAGAT | 6.87 |
| CCTTACGGCTCACTCCAGGTTATAGCATCGGAGT | 0.016 |
| TCGACTAGGTTAGTCGGGGCATTCAGCCAACATA | 1.81 |
| TTACCAAGCTGAAAGGTCGTTGATGCACGCCTTG | 1.07 |
| GCGACTGGGGCATCAGCAGGTTACCCTAACTTAA | -0.249 |
| TAGCCTAGGTCATGTGGGCCAGTATAGTGTCGGC | 2.62 |
